Results from PubChem BioAssay (NCI).
The panel holds about 79,000 compounds, 15% with a hit somewhere; the sample as a whole holds those more often. Values without a mark were called inactive. Calls of active or inactive are those of the source. Rule as the data show it: active = growth inhibition above about 70%; inactive = the rest.

experiment: NCI Yeast Anticancer Drug Screen. Data for the rad52 strain (AID 147);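 also: 0% = growth of vehicle-treated control cultures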; settings: S. cerevisiae rad52 mutant growth inhibition; at 33.0 µM; hits give high values
In short: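 Growth of repair-deficient yeast cells was compared between compound-treated and vehicle-treated cultures to give percent inhibition.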

SMILES	growth inhibition
CCOP(=O)(OCC)C(Cc1ccccc1)N=C(c1ccccc1)c1ccccc1 (stereo not drawn)	91% (active)
CCc1ncnc2cc(OCC3CO3)c(OC)cc12 (stereo not drawn)	82% (active)
CCOC(=O)[C@H]1Nc2ccccc2C2c3ccccc3CC21 (stereo partly drawn)	55%
O=CNc1ccc2c(c1)C(=O)c1ccccc1-2	94% (active)
CCOc1ccc2c(c1)c(CC(=O)O)cn2C	60%
OC1CSCCCSCCSCCCSC1	-61%
N#Cc1c(N)[nH]c2ccc(Sc3ccccc3)cc12	94% (active)
Cc1ccc(-c2ccc(Nc3c4ccccc4nc4ccccc34)cc2)cn1	95% (active)
c1ccc2c(c1)NC(NC1Nc3ccccc3N1)N2	19%
OC(COc1cccc2ccccc12)CN1CCOCC1 (stereo not drawn)	51%
CCC/C(Cl)=N\OC(=O)Nc1ccc(Br)cc1	98% (active)
COc1ccc(/C=C2\SC(=S)N(/C=C/c3nc4ccccc4[nH]c3=O)C2=O)cc1OC	61%
O=C(NNc1ccnc2cc(Cl)ccc12)/C(=C\c1ccccc1Cl)NC(=O)c1ccccc1	38%
CSC1=NNC(SC)=NN1	70% (active)
Cc1c(C2=C(Br)C(=O)N(C)C2=O)c(=O)n(C)c(=O)n1C	67%
NCCNc1ccc(NCCN)c2c1C(=O)c1c(O)ccc(O)c1C2=O	85% (active)
Cn1c(=O)c(-c2ccccc2)c(N=[N+]=[N-])c2ccccc21	92% (active)
CCCCCCCCCCCCCCCCCCOCC(O)COP(=O)(O)OCC1OC(n2cc(F)c(=O)[nH]c2=O)CC1O (stereo not drawn)	97% (active)
CCS(=O)(=O)c1ccc(/C=C/C=N/NC(=S)NCC(C)C)cc1	3%
CCC(=O)Oc1c(Cl)cc(Cl)c2ccccc12	4%

SMILES	growth inhibition
COc1cc2c3c(cccc3c1)C(=O)N(CCN(C)C)C2=O	55%
CN(C)c1ccc(C(C#N)=C(C#N)C#N)cc1	5%
O=C(CCCN1CCC2(CC1)CC(=O)N(N1CCCCCC1)C2=O)c1ccc(F)cc1	53%
O=C1C2C(C(=O)N1c1ccc(OCc3ccccc3)cc1)C1c3ccccc3C2C2CCCCN21 (stereo not drawn)	12%
CCN(CC)CCC(=O)c1ccc(Oc2ccc(F)cc2)cc1	8%
O=Nc1c(NO)ccc2nn(-c3ccccc3)nc12	98% (active)
CC(=O)SCCC[Si](C)(C)CCCSC(C)=O	28%
O=C(O)C1CCCCC1c1c2ccc(=O)c(O)c-2oc2c(O)c(O)ccc12 (stereo not drawn)	24%
Cc1ccc(NN(NC(=O)OC(C)C)C(=O)OC(C)C)cc1	8%
O=C1c2ccccc2C(=O)c2cc(CBr)ccc21	79% (active)
Cc1c(C(Cc2ccccc2N(C)C(=O)/C=C\C(=O)O)c2c[nH]c3ccccc23)c2ccccc2n1C (stereo not drawn)	7%
CC(C)/C(Cl)=N\OC(=O)Nc1ccc(F)cc1	20%
O=C1OC(=O)C2CCCC3CCCC1C32 (stereo not drawn)	90% (active)
CCOC(=O)C(NC(=O)c1ccccc1)(N1CCN(c2cc3c(cc2F)c(=O)c(C(=O)O)cn3C2CC2)CC1)C(F)(F)F (stereo not drawn)	35%
COc1ccc(NC(=S)N/N=C(\c2ccccc2)c2ccccn2)cc1	59%
C=CCC1=C(C)C(OC(=O)/C=C/c2ccccc2)CC1=O (stereo not drawn)	5%
NNc1c(F)c(F)cc(F)c1F	-11%
COP(=O)(OC)/C(=C\C1=CN(C(c2ccccc2)(c2ccccc2)c2ccccc2)CN1)NC=O	59%
COC(=O)c1cc(-c2ccc(C)cc2)[nH]c(=O)c1C#N	-1%

same assay, conditions: S. cerevisiae rad52 mutant growth inhibition; at 100.0 µM; hits give high values

SMILES	growth inhibition
CCOP(=O)(OCC)C(Cc1ccccc1)N=C(c1ccccc1)c1ccccc1 (stereo not drawn)	98% (active)
CCc1ncnc2cc(OCC3CO3)c(OC)cc12 (stereo not drawn)	87% (active)
CCOC(=O)[C@H]1Nc2ccccc2C2c3ccccc3CC21 (stereo partly drawn)	76% (active)
O=CNc1ccc2c(c1)C(=O)c1ccccc1-2	97% (active)
CCOc1ccc2c(c1)c(CC(=O)O)cn2C	85% (active)
OC1CSCCCSCCSCCCSC1	-48%
N#Cc1c(N)[nH]c2ccc(Sc3ccccc3)cc12	81% (active)
Cc1ccc(-c2ccc(Nc3c4ccccc4nc4ccccc34)cc2)cn1	92% (active)
c1ccc2c(c1)NC(NC1Nc3ccccc3N1)N2	31%
OC(COc1cccc2ccccc12)CN1CCOCC1 (stereo not drawn)	50%
CCC/C(Cl)=N\OC(=O)Nc1ccc(Br)cc1	98% (active)
COc1ccc(/C=C2\SC(=S)N(/C=C/c3nc4ccccc4[nH]c3=O)C2=O)cc1OC	86% (active)
O=C(NNc1ccnc2cc(Cl)ccc12)/C(=C\c1ccccc1Cl)NC(=O)c1ccccc1	38%
CSC1=NNC(SC)=NN1	98% (active)
Cc1c(C2=C(Br)C(=O)N(C)C2=O)c(=O)n(C)c(=O)n1C	87% (active)
NCCNc1ccc(NCCN)c2c1C(=O)c1c(O)ccc(O)c1C2=O	63%
Cn1c(=O)c(-c2ccccc2)c(N=[N+]=[N-])c2ccccc21	89% (active)
CCCCCCCCCCCCCCCCCCOCC(O)COP(=O)(O)OCC1OC(n2cc(F)c(=O)[nH]c2=O)CC1O (stereo not drawn)	97% (active)
CCS(=O)(=O)c1ccc(/C=C/C=N/NC(=S)NCC(C)C)cc1	1%
CCC(=O)Oc1c(Cl)cc(Cl)c2ccccc12	54%

SMILES	growth inhibition
COc1cc2c3c(cccc3c1)C(=O)N(CCN(C)C)C2=O	87% (active)
CN(C)c1ccc(C(C#N)=C(C#N)C#N)cc1	49%
O=C(CCCN1CCC2(CC1)CC(=O)N(N1CCCCCC1)C2=O)c1ccc(F)cc1	65%
O=C1C2C(C(=O)N1c1ccc(OCc3ccccc3)cc1)C1c3ccccc3C2C2CCCCN21 (stereo not drawn)	79% (active)
CCN(CC)CCC(=O)c1ccc(Oc2ccc(F)cc2)cc1	83% (active)
O=Nc1c(NO)ccc2nn(-c3ccccc3)nc12	98% (active)
CC(=O)SCCC[Si](C)(C)CCCSC(C)=O	53%
O=C(O)C1CCCCC1c1c2ccc(=O)c(O)c-2oc2c(O)c(O)ccc12 (stereo not drawn)	79% (active)
Cc1ccc(NN(NC(=O)OC(C)C)C(=O)OC(C)C)cc1	17%
O=C1c2ccccc2C(=O)c2cc(CBr)ccc21	91% (active)
Cc1c(C(Cc2ccccc2N(C)C(=O)/C=C\C(=O)O)c2c[nH]c3ccccc23)c2ccccc2n1C (stereo not drawn)	36%
CC(C)/C(Cl)=N\OC(=O)Nc1ccc(F)cc1	78% (active)
O=C1OC(=O)C2CCCC3CCCC1C32 (stereo not drawn)	97% (active)
CCOC(=O)C(NC(=O)c1ccccc1)(N1CCN(c2cc3c(cc2F)c(=O)c(C(=O)O)cn3C2CC2)CC1)C(F)(F)F (stereo not drawn)	75% (active)
COc1ccc(NC(=S)N/N=C(\c2ccccc2)c2ccccn2)cc1	96% (active)
C=CCC1=C(C)C(OC(=O)/C=C/c2ccccc2)CC1=O (stereo not drawn)	39%
NNc1c(F)c(F)cc(F)c1F	21%
COP(=O)(OC)/C(=C\C1=CN(C(c2ccccc2)(c2ccccc2)c2ccccc2)CN1)NC=O	96% (active)
COC(=O)c1cc(-c2ccc(C)cc2)[nH]c(=O)c1C#N	-4%
